In PubChem BioAssay AID1159580 (chemical genetic matrix, 2015):
In all, about 5,500 compounds went through this assay and about 2,000 (36%) were called active. Not shown: some 18% with an inconclusive outcome. Rule as the data show it: active = normalized growth mostly below about 0.91 (no sharp cut-off); inconclusive = no clear call, values can overlap the other calls; inactive = mostly above about 0.92. The list shows a part of the results.

Assay: chemical genetic growth profiling, strain panel (AID 1159580);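 also: tested at 20 µM; growth read once vehicle control cultures reached saturation at 30 °C; 1 = growth at the plate median or of vehicle wells; lower values mean less growth of the strain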
Details: growth OD

Measured: normalized growth

CC1=C(C(=O)O)N2C(=O)[C@@H](NC(=O)[C@H](N)C3=CCC=CC3)C2SC1 (some centres not stated)
inactive: S. cerevisiae deletion strains, locus YJR066W, strain TOR1, hits give low values 0.974 | S. cerevisiae deletion strains, locus YKL009W, strain mrt4, hits give low values 1 | S. cerevisiae deletion strains, locus YKL068W, hits give low values 0.979 | S. cerevisiae deletion strains, locus YKL085W, strain MDH1 (second series), hits give low values 0.978 | S. cerevisiae deletion strains, locus YKL085W, strain MDH1, hits give low values 0.978 | S. cerevisiae deletion strains, locus YKL160W, strain elf1, hits give low values 1 | S. cerevisiae deletion strains, locus YKR001C, strain vps1, hits give low values 0.994 | S. cerevisiae deletion strains, locus YKR026C, strain gcn3, hits give low values 1.02 | S. cerevisiae deletion strains, locus YKR091W, strain srl3, hits give low values 1.01 | S. cerevisiae deletion strains, locus YLL001W, strain dnm1, hits give low values 0.998 | S. cerevisiae deletion strains, locus YLL026W, hits give low values 1.02 | S. cerevisiae deletion strains, locus YLL041C, strain sdh2, hits give low values 1.02 | S. cerevisiae deletion strains, locus YLR027C, strain aat2, hits give low values 1.02 | S. cerevisiae deletion strains, locus YLR039C, strain RIC1, hits give low values 0.983 | S. cerevisiae deletion strains, locus YLR058C, strain SHM2, hits give low values 0.974 | S. cerevisiae deletion strains, locus YLR102C, strain apc9, hits give low values 1 | S. cerevisiae deletion strains, locus YLR113W, strain HOG1, hits give low values 0.968 | S. cerevisiae deletion strains, locus YLR221C, strain rsa3, hits give low values 1.02 | S. cerevisiae deletion strains, locus YLR258W, strain gsy2, hits give low values 1.03 | S. cerevisiae deletion strains, locus YLR262C, strain YPT6 (second series), hits give low values 1.04 | S. cerevisiae deletion strains, locus YLR262C, strain YPT6, hits give low values 0.924 | S. cerevisiae deletion strains, locus YLR268W, strain sec22, hits give low values 1 | S. cerevisiae deletion strains, locus YLR320W, strain mms22, hits give low values 1.01 | S. cerevisiae deletion strains, locus YLR330W, strain CHS5, hits give low values 0.986 | S. cerevisiae deletion strains, locus YLR342W, strain FKS1 (second series), hits give low values 1.03 | S. cerevisiae deletion strains, locus YLR342W, strain FKS1, hits give low values 1.01 | S. cerevisiae deletion strains, locus YLR357W, strain rsc2, hits give low values 1.04 | S. cerevisiae deletion strains, locus YLR370C, strain arc18, hits give low values 1.03 | S. cerevisiae deletion strains, locus YLR371W, strain rom2, hits give low values 0.999 | S. cerevisiae deletion strains, locus YLR384C, strain iki3, hits give low values 1.02 | S. cerevisiae deletion strains, locus YLR418C, strain cdc73, hits give low values 1.01 | S. cerevisiae deletion strains, locus YML016C, strain PPZ1, hits give low values 0.986 | S. cerevisiae deletion strains, locus YML032C, strain rad52, hits give low values 0.995 | S. cerevisiae deletion strains, locus YML120C, strain ndi1, hits give low values 1.02 | S. cerevisiae deletion strains, locus YML124C, strain tub3, hits give low values 0.995 | S. cerevisiae deletion strains, locus YMR058W, strain fet3, hits give low values 1.02 | S. cerevisiae deletion strains, locus YMR078C, strain ctf18, hits give low values 0.994 | S. cerevisiae deletion strains, locus YMR125W, strain sto1, hits give low values 0.996 | S. cerevisiae deletion strains, locus YMR129W, hits give low values 1.02 | S. cerevisiae deletion strains, locus YMR205C, strain PFK2, hits give low values 1.04 | S. cerevisiae deletion strains, locus YMR223W, strain ubp8, hits give low values 1.01 | S. cerevisiae deletion strains, locus YMR231W, strain pep5, hits give low values 1 | S. cerevisiae deletion strains, locus YMR263W, strain SAP30, hits give low values 1 | S. cerevisiae deletion strains, locus YMR307W, strain GAS1, hits give low values 0.933 | S. cerevisiae deletion strains, locus YNL067W, strain RPL9B, hits give low values 1.02 | S. cerevisiae deletion strains, locus YNL071W, strain lat1, hits give low values 1.02 | S. cerevisiae deletion strains, locus YNL153C, strain GIM3, hits give low values 1.02 | S. cerevisiae deletion strains, locus YNL183C, strain NPR1, hits give low values 0.933 | S. cerevisiae deletion strains, locus YNL209W, strain ssb2, hits give low values 1.03 | S. cerevisiae deletion strains, locus YNL233W, strain BNI4, hits give low values 1.03 | S. cerevisiae deletion strains, locus YNL248C, strain rpa49, hits give low values 1.05 | S. cerevisiae deletion strains, locus YNL250W, strain rad50, hits give low values 1 | S. cerevisiae deletion strains, locus YNL271C, strain bni1, hits give low values 1 | S. cerevisiae deletion strains, locus YNL298W, strain CLA4, hits give low values 0.999 | S. cerevisiae deletion strains, locus YNL307C, strain MCK1, hits give low values 0.995 | S. cerevisiae deletion strains, locus YNL322C, strain KRE1 (second series), hits give low values 1.01 | S. cerevisiae deletion strains, locus YNR049C, strain mso1, hits give low values 1.02 | S. cerevisiae deletion strains, locus YNR052C, strain pop2, hits give low values 0.996 | S. cerevisiae deletion strains, locus YOL012C, strain htz1 0.951 | S. cerevisiae deletion strains, locus YOL147C, strain pex11, hits give low values 0.997 | S. cerevisiae deletion strains, locus YOR001W, strain rrp6, hits give low values 1.02 | S. cerevisiae deletion strains, locus YOR061W, strain CKA2, hits give low values 0.968 | S. cerevisiae deletion strains, locus YOR069W, strain VPS5, hits give low values 0.976 | S. cerevisiae deletion strains, locus YOR070C, strain gyp1, hits give low values 1.02 | S. cerevisiae deletion strains, locus YOR080W, strain dia2, hits give low values 1.03 | S. cerevisiae deletion strains, locus YOR083W, strain WHI5, hits give low values 0.993 | S. cerevisiae deletion strains, locus YOR106W, strain vam3, hits give low values 1.04 | S. cerevisiae deletion strains, locus YOR136W, strain idh2, hits give low values 0.984 | S. cerevisiae deletion strains, locus YOR144C, strain elg1, hits give low values 0.995 | S. cerevisiae deletion strains, locus YOR184W, strain ser1, hits give low values 0.992 | S. cerevisiae deletion strains, locus YOR231W, strain MKK1, hits give low values 0.979 | S. cerevisiae deletion strains, locus YOR265W, strain rbl2, hits give low values 1.02 | S. cerevisiae deletion strains, locus YOR270C, strain vph1, hits give low values 1.07 | S. cerevisiae deletion strains, locus YOR290C, strain snf2, hits give low values 1.02 | S. cerevisiae deletion strains, locus YOR316C, strain cot1, hits give low values 0.991 | S. cerevisiae deletion strains, locus YPL051W, strain arl3, hits give low values 1.01 | S. cerevisiae deletion strains, locus YPL078C, strain atp4, hits give low values 1.02 | S. cerevisiae deletion strains, locus YPL106C, strain sse1, hits give low values 1.03 | S. cerevisiae deletion strains, locus YPL240C, strain hsp82, hits give low values 1.01 | S. cerevisiae deletion strains, locus YPL241C, strain CIN2, hits give low values 0.989 | S. cerevisiae deletion strains, locus YPL256C, strain CLN2, hits give low values 0.956 | S. cerevisiae deletion strains, locus YPR119W, strain clb2, hits give low values 0.995 | S. cerevisiae deletion strains, locus YPR141C, strain kar3, hits give low values 0.988 | S. cerevisiae deletion strains, locus YPR163C, strain tif3, hits give low values 0.995 | S. cerevisiae deletion strains, locus YPR167C, strain met16, hits give low values 0.998 | S. cerevisiae deletion strains, strain wtn01, hits give low values 1.04 | S. cerevisiae strains, strain wild type, hits give low values 0.985
